Holding throughout (test): DAPPL (digital affinity profiling via proximity ligation, sequencing); 10 mM Tris-HCl pH 7.5, 50 mM NaCl, 1 mM DTT, 4% glycerol, room temperature, 30 min; GST-TFs on glutathione beads, 16-mer random dsDNA library, 0.1% formaldehyde crosslink after washing; high values mean tight binding
Assay [1] deals with T1, FEV (Homo sapiens, UniProt Q99581 1-238).
T1 sequence: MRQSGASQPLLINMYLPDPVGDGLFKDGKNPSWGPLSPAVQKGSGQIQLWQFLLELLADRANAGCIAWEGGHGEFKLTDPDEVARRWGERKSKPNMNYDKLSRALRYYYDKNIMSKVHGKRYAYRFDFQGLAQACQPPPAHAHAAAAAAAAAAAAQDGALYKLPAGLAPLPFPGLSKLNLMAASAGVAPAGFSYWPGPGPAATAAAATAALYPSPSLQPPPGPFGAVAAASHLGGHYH
To be noted: protein: recombinant; tags: N-terminal GST; dsDNA, one strand shown. The essentials:
(§1)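 Binding signal is each hexamer's read frequency for a factor divided by its frequency in the tag-only sample. The factors were GST-fused human transcription factors from yeast, captured on glutathione beads, DNA-barcoded and pooled with that sample. Pools were incubated with 200 nmole of a random double-stranded 16-mer DNA library in Tris/NaCl/DTT/glycerol buffer at room temperature for 30 min, then washed, crosslinked with 0.1% formaldehyde, proximity-ligated with BsaI/T4 ligase (1 h, 37 °C), PCR-amplified and sequenced on an Illumina NextSeq500.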

Assay [2] concerns the target ETV5 (Homo sapiens, UniProt P41161 1-510). To be noted: protein: recombinant; tags: N-terminal GST; dsDNA, one strand shown. The essentials: as §1
Assay [3] has as its target HSF1 (Homo sapiens, UniProt Q00613 1-529). As to conditions: protein: recombinant; tags: N-terminal GST; chain copies: 3; dsDNA, one strand shown. Put shortly:
as §1

The target in assay [4] is T2, SPIC (Homo sapiens, UniProt Q8N5J4 1-248).
T2 sequence: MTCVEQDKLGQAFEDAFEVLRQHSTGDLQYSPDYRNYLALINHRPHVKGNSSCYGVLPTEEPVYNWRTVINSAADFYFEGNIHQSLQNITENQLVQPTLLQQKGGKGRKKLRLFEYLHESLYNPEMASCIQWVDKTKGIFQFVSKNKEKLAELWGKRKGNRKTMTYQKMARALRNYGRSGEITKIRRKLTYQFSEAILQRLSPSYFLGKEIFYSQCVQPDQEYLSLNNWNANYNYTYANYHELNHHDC
As to conditions: protein: recombinant; tags: N-terminal GST; dsDNA, one strand shown. Put shortly:
as §1

The target of assay [5] is ELF4 (Homo sapiens, UniProt Q99607 1-663). To be noted: protein: recombinant; tags: N-terminal GST; dsDNA, one strand shown. Put shortly:
as §1

Assay [6] concerns the target T3, ELK4 (Homo sapiens, UniProt P28324-2 1-405).
T3 sequence: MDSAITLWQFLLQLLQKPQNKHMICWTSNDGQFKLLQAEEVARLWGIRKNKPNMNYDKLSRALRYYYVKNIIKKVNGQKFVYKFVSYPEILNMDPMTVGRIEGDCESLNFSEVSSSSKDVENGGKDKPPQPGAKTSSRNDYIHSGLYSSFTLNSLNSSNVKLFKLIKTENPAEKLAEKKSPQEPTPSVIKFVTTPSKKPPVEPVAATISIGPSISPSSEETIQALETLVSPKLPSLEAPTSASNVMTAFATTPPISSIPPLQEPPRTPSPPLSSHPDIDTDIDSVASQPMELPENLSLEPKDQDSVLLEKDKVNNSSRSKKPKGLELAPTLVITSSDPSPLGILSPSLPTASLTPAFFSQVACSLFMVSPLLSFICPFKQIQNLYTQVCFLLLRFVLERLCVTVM
To be noted: protein: recombinant; tags: N-terminal GST; dsDNA, one strand shown. The essentials: as §1

In assay [7] the target is T4, ETV2 (Homo sapiens, UniProt O00321 1-342).
T4 sequence: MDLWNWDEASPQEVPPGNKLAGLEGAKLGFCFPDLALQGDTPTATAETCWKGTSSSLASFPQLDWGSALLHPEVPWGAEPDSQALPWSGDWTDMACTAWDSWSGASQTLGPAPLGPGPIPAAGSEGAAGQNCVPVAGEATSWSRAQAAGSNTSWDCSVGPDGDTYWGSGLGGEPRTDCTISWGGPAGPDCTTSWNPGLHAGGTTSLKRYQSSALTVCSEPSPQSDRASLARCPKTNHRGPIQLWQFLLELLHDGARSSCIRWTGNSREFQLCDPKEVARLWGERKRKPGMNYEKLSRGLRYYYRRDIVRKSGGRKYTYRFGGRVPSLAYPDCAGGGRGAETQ
As to conditions: protein: recombinant; tags: N-terminal GST; dsDNA, one strand shown. The essentials:
as §1

The target in assay [8] is T5, ELF3 (Homo sapiens, UniProt P78545 1-371).
T5 sequence: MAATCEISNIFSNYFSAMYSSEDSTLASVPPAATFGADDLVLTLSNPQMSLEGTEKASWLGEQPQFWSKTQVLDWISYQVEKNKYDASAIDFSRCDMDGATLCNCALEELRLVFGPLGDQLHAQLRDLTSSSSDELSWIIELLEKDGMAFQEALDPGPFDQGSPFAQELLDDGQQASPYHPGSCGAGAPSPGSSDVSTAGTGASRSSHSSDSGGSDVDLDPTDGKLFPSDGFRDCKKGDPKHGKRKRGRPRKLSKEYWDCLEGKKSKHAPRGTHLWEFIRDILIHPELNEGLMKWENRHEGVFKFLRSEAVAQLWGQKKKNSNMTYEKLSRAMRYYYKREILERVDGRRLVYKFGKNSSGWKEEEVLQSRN
As to conditions: protein: recombinant; tags: N-terminal GST; dsDNA, one strand shown. Put shortly: as §1

For assay [9], the target named is CRX (Homo sapiens, UniProt O43186 1-299). To be noted: protein: recombinant; tags: N-terminal GST; dsDNA, one strand shown. The essentials: as §1
Assay [10] has as its target ETV1 (Homo sapiens, UniProt P50549 1-477). To be noted: protein: recombinant; tags: N-terminal GST; dsDNA, one strand shown. Put shortly:
as §1

Assay [11] deals with T6, ERF (Homo sapiens, UniProt P50548 1-548).
T6 sequence: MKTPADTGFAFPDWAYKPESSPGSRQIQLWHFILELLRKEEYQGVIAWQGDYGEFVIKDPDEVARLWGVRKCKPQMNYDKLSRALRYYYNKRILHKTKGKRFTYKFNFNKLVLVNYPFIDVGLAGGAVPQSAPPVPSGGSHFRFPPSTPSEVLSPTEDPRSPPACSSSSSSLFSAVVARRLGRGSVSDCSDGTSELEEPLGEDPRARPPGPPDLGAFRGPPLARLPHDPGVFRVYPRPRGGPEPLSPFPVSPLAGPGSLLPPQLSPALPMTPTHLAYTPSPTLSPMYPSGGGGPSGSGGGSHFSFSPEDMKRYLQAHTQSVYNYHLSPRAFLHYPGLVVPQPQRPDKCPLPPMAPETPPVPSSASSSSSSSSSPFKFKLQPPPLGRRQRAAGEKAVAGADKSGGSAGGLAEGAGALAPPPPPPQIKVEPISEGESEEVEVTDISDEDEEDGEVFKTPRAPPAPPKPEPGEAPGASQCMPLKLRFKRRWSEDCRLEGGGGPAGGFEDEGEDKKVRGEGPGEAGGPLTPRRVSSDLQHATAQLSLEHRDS
As to conditions: protein: recombinant; tags: N-terminal GST; dsDNA, one strand shown. The essentials: as §1

Assay [12] addresses T7, ETV3L (Homo sapiens, UniProt Q6ZN32 1-361).
T7 sequence: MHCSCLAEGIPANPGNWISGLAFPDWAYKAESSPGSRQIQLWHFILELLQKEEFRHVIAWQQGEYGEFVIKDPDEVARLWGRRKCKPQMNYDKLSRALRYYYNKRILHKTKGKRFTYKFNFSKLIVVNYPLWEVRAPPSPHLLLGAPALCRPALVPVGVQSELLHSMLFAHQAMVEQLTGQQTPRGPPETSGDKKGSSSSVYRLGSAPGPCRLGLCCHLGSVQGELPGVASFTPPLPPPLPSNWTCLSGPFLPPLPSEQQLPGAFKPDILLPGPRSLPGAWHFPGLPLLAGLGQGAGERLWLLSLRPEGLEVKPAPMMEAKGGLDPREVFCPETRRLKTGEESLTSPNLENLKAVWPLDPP
To be noted: protein: recombinant; tags: N-terminal GST; dsDNA, one strand shown. Put shortly: as §1

Assay [13] deals with T8, ETS2 (Homo sapiens, UniProt P15036 1-469).
T8 sequence: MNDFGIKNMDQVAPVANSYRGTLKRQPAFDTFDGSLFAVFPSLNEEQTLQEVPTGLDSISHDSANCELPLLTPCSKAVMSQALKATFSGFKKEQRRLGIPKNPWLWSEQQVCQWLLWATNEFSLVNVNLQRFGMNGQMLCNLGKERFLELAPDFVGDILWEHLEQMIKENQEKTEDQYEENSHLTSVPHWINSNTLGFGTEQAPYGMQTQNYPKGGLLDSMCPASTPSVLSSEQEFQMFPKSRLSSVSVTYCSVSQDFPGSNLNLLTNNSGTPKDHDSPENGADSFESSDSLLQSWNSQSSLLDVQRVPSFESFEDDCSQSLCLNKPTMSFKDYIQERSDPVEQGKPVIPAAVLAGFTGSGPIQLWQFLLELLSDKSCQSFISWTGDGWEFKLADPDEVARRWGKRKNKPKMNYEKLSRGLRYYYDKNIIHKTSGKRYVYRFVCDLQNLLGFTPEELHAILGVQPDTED
As to conditions: protein: recombinant; tags: N-terminal GST; dsDNA, one strand shown. Put shortly:
as §1

The target of assay [14] is T9, SPDEF (Homo sapiens, UniProt O95238 1-335).
T9 sequence: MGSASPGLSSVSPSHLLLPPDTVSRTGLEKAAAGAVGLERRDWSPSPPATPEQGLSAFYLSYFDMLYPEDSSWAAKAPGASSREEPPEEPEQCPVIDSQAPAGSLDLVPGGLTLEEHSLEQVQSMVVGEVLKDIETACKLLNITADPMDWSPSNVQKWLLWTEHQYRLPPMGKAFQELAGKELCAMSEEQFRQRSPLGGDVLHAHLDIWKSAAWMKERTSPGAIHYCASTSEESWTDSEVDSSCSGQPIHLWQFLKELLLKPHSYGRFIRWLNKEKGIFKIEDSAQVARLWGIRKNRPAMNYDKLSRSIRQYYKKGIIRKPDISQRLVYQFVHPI
As to conditions: protein: recombinant; tags: N-terminal GST; dsDNA, one strand shown. Put shortly:
as §1

Assay [15] addresses T10, ETV7 (Homo sapiens, UniProt Q9Y603 1-341).
T10 sequence: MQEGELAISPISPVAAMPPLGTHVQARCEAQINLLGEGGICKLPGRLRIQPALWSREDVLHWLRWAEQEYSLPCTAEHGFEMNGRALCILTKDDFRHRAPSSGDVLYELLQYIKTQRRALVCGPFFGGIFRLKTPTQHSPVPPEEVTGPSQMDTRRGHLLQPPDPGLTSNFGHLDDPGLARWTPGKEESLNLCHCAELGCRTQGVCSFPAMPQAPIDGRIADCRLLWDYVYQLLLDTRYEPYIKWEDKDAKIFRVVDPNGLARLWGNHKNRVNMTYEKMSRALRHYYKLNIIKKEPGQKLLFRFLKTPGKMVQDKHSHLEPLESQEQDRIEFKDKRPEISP
As to conditions: protein: recombinant; tags: N-terminal GST; dsDNA, one strand shown. Put shortly: as §1

Assay [16] deals with T11, ELF5 (Homo sapiens, UniProt Q9UKW6-2 1-255).
T11 sequence: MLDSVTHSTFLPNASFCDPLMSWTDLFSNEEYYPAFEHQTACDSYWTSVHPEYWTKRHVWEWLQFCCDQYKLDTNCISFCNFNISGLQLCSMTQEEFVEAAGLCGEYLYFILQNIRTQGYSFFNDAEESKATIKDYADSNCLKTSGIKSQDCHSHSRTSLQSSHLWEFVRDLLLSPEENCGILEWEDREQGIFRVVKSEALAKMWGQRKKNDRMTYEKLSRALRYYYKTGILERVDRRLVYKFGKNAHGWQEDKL
To be noted: protein: recombinant; tags: N-terminal GST; dsDNA, one strand shown. Put shortly: as §1

The target in assay [17] is T12, ETV3 (Homo sapiens, UniProt P41162-2 1-143).
T12 sequence: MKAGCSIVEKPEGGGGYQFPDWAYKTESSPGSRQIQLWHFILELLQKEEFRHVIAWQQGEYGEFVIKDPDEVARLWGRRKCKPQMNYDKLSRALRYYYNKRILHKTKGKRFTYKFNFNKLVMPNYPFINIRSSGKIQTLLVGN
To be noted: protein: recombinant; tags: N-terminal GST; dsDNA, one strand shown. Put shortly: as §1

Assay [18] has as its target ETV6 (Homo sapiens, UniProt P41212 1-452). As to conditions: protein: recombinant; tags: N-terminal GST; dsDNA, one strand shown. The essentials:
as §1

Chain of CRX (O43186 whole entry): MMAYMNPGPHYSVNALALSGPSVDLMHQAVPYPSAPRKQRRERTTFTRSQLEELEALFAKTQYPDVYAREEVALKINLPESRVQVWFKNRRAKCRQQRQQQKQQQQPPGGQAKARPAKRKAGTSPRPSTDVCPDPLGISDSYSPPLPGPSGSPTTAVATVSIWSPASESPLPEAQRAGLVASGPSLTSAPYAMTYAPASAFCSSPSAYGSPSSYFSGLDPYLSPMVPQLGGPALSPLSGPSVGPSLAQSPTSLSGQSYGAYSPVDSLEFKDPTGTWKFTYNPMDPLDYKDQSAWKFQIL
Chain of ETV5 (P41161 whole entry): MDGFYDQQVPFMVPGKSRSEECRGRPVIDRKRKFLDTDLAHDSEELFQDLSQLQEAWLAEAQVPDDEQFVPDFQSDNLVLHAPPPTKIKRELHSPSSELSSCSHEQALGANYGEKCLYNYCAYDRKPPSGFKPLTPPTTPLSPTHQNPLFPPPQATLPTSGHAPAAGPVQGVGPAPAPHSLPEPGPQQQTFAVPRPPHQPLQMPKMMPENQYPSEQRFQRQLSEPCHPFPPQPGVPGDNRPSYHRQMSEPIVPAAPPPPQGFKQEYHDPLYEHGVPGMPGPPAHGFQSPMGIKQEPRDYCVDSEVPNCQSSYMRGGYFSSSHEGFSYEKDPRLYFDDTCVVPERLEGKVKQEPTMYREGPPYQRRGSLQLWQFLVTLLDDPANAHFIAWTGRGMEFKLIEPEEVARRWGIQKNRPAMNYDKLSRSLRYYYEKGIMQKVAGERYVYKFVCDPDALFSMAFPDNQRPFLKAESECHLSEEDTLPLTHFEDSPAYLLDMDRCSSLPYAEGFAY
Chain of ELF4 (Q99607 whole entry): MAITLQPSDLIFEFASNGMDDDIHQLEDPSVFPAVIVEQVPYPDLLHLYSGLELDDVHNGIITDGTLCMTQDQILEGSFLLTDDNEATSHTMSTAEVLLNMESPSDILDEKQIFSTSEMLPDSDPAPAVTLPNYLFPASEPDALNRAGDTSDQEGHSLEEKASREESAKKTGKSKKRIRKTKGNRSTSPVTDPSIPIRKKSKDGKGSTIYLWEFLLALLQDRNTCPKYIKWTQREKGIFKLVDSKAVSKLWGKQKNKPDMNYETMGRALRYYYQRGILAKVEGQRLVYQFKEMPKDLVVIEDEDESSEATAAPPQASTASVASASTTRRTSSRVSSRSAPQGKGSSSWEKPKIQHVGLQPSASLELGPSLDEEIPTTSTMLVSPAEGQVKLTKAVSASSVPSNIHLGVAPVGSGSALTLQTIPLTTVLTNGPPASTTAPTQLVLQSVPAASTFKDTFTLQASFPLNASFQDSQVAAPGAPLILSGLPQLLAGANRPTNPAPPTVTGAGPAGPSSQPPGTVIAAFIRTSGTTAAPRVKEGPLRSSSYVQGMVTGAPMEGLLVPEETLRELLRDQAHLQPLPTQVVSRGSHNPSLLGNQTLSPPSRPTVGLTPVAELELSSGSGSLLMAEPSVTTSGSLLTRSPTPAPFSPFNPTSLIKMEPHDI
Chain of HSF1 (Q00613 whole entry): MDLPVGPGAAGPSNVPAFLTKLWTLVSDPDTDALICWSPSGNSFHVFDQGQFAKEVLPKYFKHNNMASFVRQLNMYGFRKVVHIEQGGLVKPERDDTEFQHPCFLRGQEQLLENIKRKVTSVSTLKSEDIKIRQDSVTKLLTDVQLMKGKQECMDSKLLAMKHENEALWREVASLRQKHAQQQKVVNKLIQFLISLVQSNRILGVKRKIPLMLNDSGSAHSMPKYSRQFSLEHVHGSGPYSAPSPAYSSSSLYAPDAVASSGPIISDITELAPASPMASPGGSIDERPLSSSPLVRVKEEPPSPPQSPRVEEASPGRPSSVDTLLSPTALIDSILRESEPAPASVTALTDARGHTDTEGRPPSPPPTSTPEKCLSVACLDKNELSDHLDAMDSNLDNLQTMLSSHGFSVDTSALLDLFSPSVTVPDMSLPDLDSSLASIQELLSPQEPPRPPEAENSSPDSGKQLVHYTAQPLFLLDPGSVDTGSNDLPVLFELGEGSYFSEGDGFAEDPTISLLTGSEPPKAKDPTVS
Chain of ETV1 (P50549 whole entry): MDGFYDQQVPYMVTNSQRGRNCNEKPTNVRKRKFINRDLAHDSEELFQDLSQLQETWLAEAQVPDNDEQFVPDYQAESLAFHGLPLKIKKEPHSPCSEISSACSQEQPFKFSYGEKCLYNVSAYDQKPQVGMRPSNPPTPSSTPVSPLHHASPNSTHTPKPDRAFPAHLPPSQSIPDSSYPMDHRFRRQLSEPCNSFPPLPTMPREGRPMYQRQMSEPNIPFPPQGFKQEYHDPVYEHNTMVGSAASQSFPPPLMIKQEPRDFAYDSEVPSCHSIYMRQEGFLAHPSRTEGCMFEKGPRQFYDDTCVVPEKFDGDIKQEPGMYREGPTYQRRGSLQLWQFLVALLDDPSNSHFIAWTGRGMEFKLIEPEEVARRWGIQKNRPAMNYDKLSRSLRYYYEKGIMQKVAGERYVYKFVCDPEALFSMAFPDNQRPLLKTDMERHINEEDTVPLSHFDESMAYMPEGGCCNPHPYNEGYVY
Chain of ETV6 (P41212 whole entry): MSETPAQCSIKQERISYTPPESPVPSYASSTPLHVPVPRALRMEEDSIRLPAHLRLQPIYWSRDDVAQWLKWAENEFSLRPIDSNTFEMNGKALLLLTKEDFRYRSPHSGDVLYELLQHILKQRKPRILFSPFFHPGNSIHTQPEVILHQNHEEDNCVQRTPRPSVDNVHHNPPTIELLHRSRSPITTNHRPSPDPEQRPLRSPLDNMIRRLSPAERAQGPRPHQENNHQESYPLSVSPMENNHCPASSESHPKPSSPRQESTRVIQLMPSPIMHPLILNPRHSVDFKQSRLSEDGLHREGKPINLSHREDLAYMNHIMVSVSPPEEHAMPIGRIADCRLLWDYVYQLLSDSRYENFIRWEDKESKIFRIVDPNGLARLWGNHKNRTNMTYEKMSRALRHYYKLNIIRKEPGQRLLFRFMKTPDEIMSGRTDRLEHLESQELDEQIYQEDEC

TCCTGT: the binding signal in assay [1] is 1.85 fold enrichment (6-mer frequency, TF over GST control); in [2], 2.04 fold enrichment (6-mer frequency, TF over GST control); in assay [3] it was 1.14 fold enrichment (6-mer frequency, TF over GST control); in assay [4] it was 1.87 fold enrichment (6-mer frequency, TF over GST control); in [5], 1.65 fold enrichment (6-mer frequency, TF over GST control); in assay [6], 1.56 fold enrichment (6-mer frequency, TF over GST control). Besides, the binding signal was 1.71 fold enrichment (6-mer frequency, TF over GST control) in assay [7]; 1.78 fold enrichment (6-mer frequency, TF over GST control) in assay [8]; 1.16 fold enrichment (6-mer frequency, TF over GST control) in [9]; 1.89 fold enrichment (6-mer frequency, TF over GST control) in assay [10]; 1.6 fold enrichment (6-mer frequency, TF over GST control) in assay [11]; 1.88 fold enrichment (6-mer frequency, TF over GST control) in assay [12]. Moreover, the binding signal in assay [13] is 1.84 fold enrichment (6-mer frequency, TF over GST control); in assay [14] it was 2.32 fold enrichment (6-mer frequency, TF over GST control); in assay [15], 1.89 fold enrichment (6-mer frequency, TF over GST control); in [16], 2.35 fold enrichment (6-mer frequency, TF over GST control); in assay [17] it was 1.89 fold enrichment (6-mer frequency, TF over GST control); in assay [18], 1.84 fold enrichment (6-mer frequency, TF over GST control).
